Most compounds without a hit are left out; they make up all but 2.3% or so of the library.
CHRM1 PAM – human M1 muscarinic receptor positive allosteric modulators, primary screen, CHO-K1 cells, Fluo-8 calcium fluorescence, 1536-well | activation, % at 3 µM | AID 588819, 2011 | 0.088% of 360,000 active | CHO-K1 hM1, ACh EC20; 0% = ACh EC20, 100% = maximal ACh | Muscarinic acetylcholine receptor M1 (Homo sapiens), P11229; in the data active = activation above about 19%, passing the limit was not always enough
Target sequence (P11229 whole entry, looked up): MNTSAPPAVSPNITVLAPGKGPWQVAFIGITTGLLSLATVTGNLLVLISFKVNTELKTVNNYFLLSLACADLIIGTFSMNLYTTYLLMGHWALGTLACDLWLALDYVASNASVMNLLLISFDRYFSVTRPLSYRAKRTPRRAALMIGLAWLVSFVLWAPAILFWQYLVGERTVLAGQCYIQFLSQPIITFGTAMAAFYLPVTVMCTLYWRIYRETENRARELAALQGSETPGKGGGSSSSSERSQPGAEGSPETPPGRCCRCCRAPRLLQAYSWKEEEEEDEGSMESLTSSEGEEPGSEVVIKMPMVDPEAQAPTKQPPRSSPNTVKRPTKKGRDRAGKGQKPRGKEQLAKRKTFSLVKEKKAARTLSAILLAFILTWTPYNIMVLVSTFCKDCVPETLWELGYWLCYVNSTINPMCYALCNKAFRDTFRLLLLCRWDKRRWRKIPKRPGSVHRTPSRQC
CHO-K1 Ca antag – nonselective inhibitor or artifact in parental CHO-K1 cells | AID 602250 | inhibition, % at 3 µM | ATP-induced calcium, Fluo-8 fluorescence | 0.6% of 360,000 active;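 active = inhibition above a per-plate cutoff, the plate's mean sample inhibition plus 3 SD, cut at about 24% in these data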;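 also: 0% = DMSO plus EC80 ATP and 100% = DMSO alone without ATP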
M1 antag – human M1 muscarinic receptor antagonists, primary screen, CHO-K1 cells, Fluo-8 calcium fluorescence, 1536-well. Muscarinic acetylcholine receptor M1 (Homo sapiens), P11229. CHO-K1 hM1, ACh EC80 antagonist. inhibition, % at 3 µM. 1.3% of 360,000 active. AID 588852, 2011;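 active = percent inhibition above its own plate's cutoff, namely the mean of that plate's compound wells plus 3 SD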;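 also: peak over basal fluorescence ratio during 140 s after agonist addition; 0% = ACh EC80 plus DMSO and 100% = DMSO alone without agonist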
CHO-K1 Ca PAM – nonselective calcium activators in parental CHO-K1 cells, primary screen, counter-screen for M1 PAM project, cell-based, Fluo-8 calcium fluorescence, full deck, 1536-well | ATP EC20; 0% at ATP EC20, 100% at ATP max | activation, % at 3 µM | 0.02% of 360,000 active;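 active = activation above the run cutoff, the mean activation of all test compounds plus 3 SD, cut at about 40% in these data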;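 also: peak over basal fluorescence ratio in a 140 s read after ATP addition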
M1 ag – human M1 muscarinic receptor agonists, primary screen, Fluo-8 calcium fluorescence, CHO-K1 cells, HTS; Muscarinic acetylcholine receptor M1 (Homo sapiens), P11229; CHO-K1 hM1, agonist mode; 0% DMSO, 100% acetylcholine EC100; activation, % at 3 µM; 0.33% of 360,000 active;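 active = activation above the run's mean compound activation plus 3 SD, cut at about 16% in these data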;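 also: peak over basal fluorescence ratio within a 140 s kinetic read after compound addition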
CHO-K1 Ca ag – counter-screen for M1 agonists: effect in parental CHO-K1 cells | Fluo-8 calcium fluorescence; scaled to maximal ATP response, vehicle zero | activation, % at 3 µM | 0.48% of 360,000 active; in the data active = activation above about 15%;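 also: untransfected CHO-K1 host cells lacking M1 receptor as counterscreen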
Numbers without * were called inactive; / = no result shown; + = active, no number.

SMILES	CHRM1 PAM	CHO-K1 Ca antag	M1 antag	CHO-K1 Ca PAM	M1 ag	CHO-K1 Ca ag
CN1CCC(N(C)CC(=O)Nc2ccc3c(c2)OC(F)(F)O3)CC1	-23.3	-9.1	72.4*	8.9	-7.0	0.3
COc1ccccc1S(=O)(=O)N(C)C[C@@H]1OCc2cnnn2CCCC(=O)N([C@H](C)CO)C[C@H]1C	-10.0	7.4	18.8	-11.8	-11.1	-0.2
O=C(Nc1nc2ccc(F)cc2s1)C1CCN(S(=O)(=O)c2cc([N+](=O)[O-])ccc2Cl)CC1	-21.8	31.6*	32.4*	1.5	-9.1	6.8
Brc1cccc(OCCCCN2CCCCC2)c1	-26.5	-7.3	78.1*	19.8	-9.8	0.9
CN1CCCC(C)(C(=O)Nc2ccc(-n3cccc3)cc2)C1 (stereo not drawn)	5.4	-16.8	-15.1	19.2	-7.9	1.1
CC(=O)c1ccc(N2CCN(S(=O)(=O)c3cccc4nsnc34)CC2)cc1	1.4	24.2*	8.3	-17.1	-2.3	-0.3
CCN=C1SC(C(=O)Nc2cccc(Cl)c2)CC(=O)N1CC (stereo not drawn)	-9.4	4.9	37.7*	7.4	0.2	7.4
CC(=O)NC(c1cccc(F)c1)c1nc(-c2ccoc2)cs1 (stereo not drawn)	3.7	-3.5	-10.4	-1.2	-3.2	0.0
CN1CCN(c2ccc(CNC(=O)c3ccco3)cc2)CC1	3.8	5.9	-5.3	6.4	-5.2	18.0*
CC1(c2ccccc2Cl)NC(=O)N(CC(=O)NCc2ccc3c(c2)OCO3)C1=O (stereo not drawn)	29.0*	-13.9	-17.4	2.7	2.0	3.3
C#Cc1cccc(Nc2nc(NCc3ccccc3)nc3ccsc23)c1	-15.4	3.6	27.1	3.5	-0.6	7.0
CCC(c1nnnn1C(C)(C)C)N1CCN(C/C=C/c2ccccc2)CC1 (stereo not drawn)	-1.7	-12.9	-17.1	8.1	-4.6	0.9
C[C@@H]1CN(Cc2nc(-c3cnccn3)no2)C[C@H](C)O1	-0.9	-0.7	9.5	11.0	-3.4	24.1*
COc1ccc(C(=O)/C=C2\Sc3ccccc3N2C)cc1	11.5	-8.6	-7.6	27.6	-9.6	0.9
COC(=O)c1cc2ccsc2n1Cc1nc(-c2ccc(OC)cc2)oc1C	-33.9	-12.4	44.9*	5.8	-9.8	0.6
O=C1NC[C@H](CCCCN2CCN(CC3CCCCC3)C(=O)C2=O)N(CCc2ccccc2)C1=O	/	-3.9	/	1.4	/	0.1
Cc1ccccc1NC(=O)c1sc2nc[nH]c(=O)c2c1C	11.4	23.9*	3.5	-14.2	-2.5	-0.4
COc1cccc(CN2CCc3ccc(NC(=O)CCc4ccc(C)cc4)cc3C2)c1O	-14.8	5.9	38.4*	10.9	0.6	13.1
COc1cccc(N2C(=O)C3CCCN3C2c2cccs2)c1 (stereo not drawn)	6.8	-11.9	-6.3	26.2	18.4*	0.4
CC(=O)Nc1ccc(CNc2nc3cc(-c4ccsc4)sc3c(=O)n2C)cc1	1.3	-1.7	-11.0	12.0	3.2	2.3
O=C(CCCN1C(=O)NC2(CCCC2)C1=O)Nc1ccc(F)cc1	8.5	3.6	9.9	1.0	-1.1	0.1
c1ccc(-c2csc3ncnc(NCCCN4CCOCC4)c23)cc1	5.5	-2.6	-3.6	2.0	-4.4	3.3
CN1CCC(n2[nH]c(-c3ccccc3)c(Cc3ccccc3)c2=O)CC1	-30.2	-11.9	100.0*	8.6	-8.4	2.0
C#CCN(C[C@@H]1[C@@H](OC(=O)NCc2ccccc2)[C@@H](OC(=O)NCc2ccccc2)CN(C(=O)OC(C)C)N1C(=O)OC(C)C)S(=O)(=O)c1ccc(C)cc1	1.1	-11.3	-2.9	14.6	-3.5	1.7
COC(=O)c1cc2sc(Cl)cc2n1Cc1nc(-c2ccccc2)oc1C	-0.1	13.1	4.7	-3.8	1.2	-0.2
SMILES	CHRM1 PAM	CHO-K1 Ca antag	M1 antag	CHO-K1 Ca PAM	M1 ag	CHO-K1 Ca ag
CC(=O)OCCn1c2nc(=O)[nH]c(=O)c-2nc2cc(C)c(C)cc21	-27.0	38.1*	38.4*	-11.9	202.3*	186.1*
CC(C)c1cccc(OCC(=O)Nc2ccc(S(=O)(=O)Nc3ccccn3)cc2)c1	3.6	-21.6	2.9	-2.2	-7.8	1.1
CC1(C(=O)NS(=O)(=O)c2ccccc2Cl)CCN1C(=O)c1ccccc1CCc1ccccc1 (stereo not drawn)	0.0	-7.8	-0.1	8.0	-5.7	0.2
CCc1nc2ccc(C(=O)Nc3ccc(OC)c(OC)c3)cn2c1N(CCC(C)C)CCN(C)C	-3.1	-8.0	-4.6	11.2	18.2*	0.4
O=S(=O)(c1ccc(N2CCCC2)cc1)C(F)(F)F	-14.4	27.3*	25.4	-12.7	-3.4	9.8
COc1cc2c(cc1NC(=S)Nc1ccccc1C)oc1ccccc12	25.1*	-8.6	-15.4	16.7	-4.8	0.0
O=C(c1cc(COc2ccc(F)cc2Cl)on1)N1CCN(C2CCCCC2)C(=O)C1	-14.4	17.3	28.4*	-18.6	2.4	20.9*
COc1ccc(Oc2c(OC)cc(NCc3ccc(CN)cc3)c3ncccc23)cc1	-4.3	-5.3	7.6	14.5	-4.2	1.9
Cc1ccc(NC(=O)C2CCCN(C3=NS(=O)(=O)c4ccccc43)C2)c(O)c1 (stereo not drawn)	-9.1	26.3*	26.8	-16.3	-1.0	-0.4
COc1ccccc1CN1CC(C(=O)NCCCCc2ccccn2)CCC1=O (stereo not drawn)	0.8	18.2	-4.1	-12.8	-7.4	-0.1
O=C(CCNS(=O)(=O)c1ccc2nsnc2c1)N1CCN(c2ccncc2)CC1	-29.8	-15.9	61.8*	9.8	-10.4	0.2
COc1cccc(CN(C)C(=O)C(Cc2ccccc2)NC(=O)c2ccccc2)c1OC (stereo not drawn)	-12.1	12.6	28.7*	-17.0	-1.5	4.7
c1ccc(CCCN2CCOCC2)cc1	13.3	-13.3	-15.3	4.6	-2.5	0.7
CCN1C(=O)CC(C(=O)Nc2ccc(F)cc2)SC1=Nc1ccc2c(c1)OCO2 (stereo not drawn)	-3.4	10.3	11.8	14.6	-1.4	3.2
COc1ccc(N/N=C(\C#N)C(=N)SCc2ccccc2)cc1	2.2	-14.3	-1.5	7.7	4.4	18.1*
CC1(C(=O)NS(=O)(=O)c2ccc(Cl)s2)CCN1C(=O)C1CCCCC1 (stereo not drawn)	2.6	-12.1	-6.2	5.6	-2.7	-0.1

Bioassay records deposited in PubChem BioAssay by The Scripps Research Institute Molecular Screening Center.
